Laboratory results: PubChem BioAssay (Tox21)
Records with an inconclusive call do not appear. Activity calls are given as the source filed them. Calls follow the shape of the dose curve; as a rule, active = well fitted curve in the direction sought with a large enough effect in the repeat runs; inconclusive = weak or mixed curves; inactive = no such curve, though single readings can be large; an effect the other way counts as inactive or inconclusive.

Legend:
[1] = target: Cytochrome P450 2D6 (Homo sapiens) (UniProt P10635); assay: Cytochrome P450 Family 2 Subfamily D Member 6 (CYP2D6) small molecule antagonists: luciferase reporter qHTS assay (AID 1671196); also: nearly all actives have a fitted effect of over 50% in size; also: potency is read from the fitted curve at half-maximal effect; as to activity change, negative = inhibition: series mostly up to about 120 µM
Chain of Cytochrome P450 2D6 (Homo sapiens) (P10635 whole entry, looked up): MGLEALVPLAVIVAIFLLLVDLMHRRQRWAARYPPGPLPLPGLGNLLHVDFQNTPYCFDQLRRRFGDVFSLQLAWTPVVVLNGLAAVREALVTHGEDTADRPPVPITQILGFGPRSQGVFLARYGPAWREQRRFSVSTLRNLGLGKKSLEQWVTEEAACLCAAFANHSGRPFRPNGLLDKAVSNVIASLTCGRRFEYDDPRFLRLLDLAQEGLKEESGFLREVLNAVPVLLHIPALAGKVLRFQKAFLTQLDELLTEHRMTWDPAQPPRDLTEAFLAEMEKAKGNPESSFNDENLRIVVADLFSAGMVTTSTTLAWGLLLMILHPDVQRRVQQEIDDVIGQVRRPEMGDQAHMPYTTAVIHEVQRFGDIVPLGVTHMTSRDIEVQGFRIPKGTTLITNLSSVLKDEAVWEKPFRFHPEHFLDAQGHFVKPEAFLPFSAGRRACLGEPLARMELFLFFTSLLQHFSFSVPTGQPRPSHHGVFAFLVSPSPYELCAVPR
Procedure, shortened: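 P450-Glo format: CYP2D6 converts a proluciferin substrate to luciferin in an NADPH-driven reaction lasting 1 h at room temperature. Light output, proportional to CYP2D6 activity, reflects interference by test chemicals.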

[2] = target: Cytochrome P450 2C19 (Homo sapiens) (UniProt P33261); assay: Cytochrome P450 Family 2 Subfamily C Member 19 (CYP2C19) small molecule antagonists: luciferase reporter qHTS assay (AID 1671197); also: nearly all actives have a fitted effect of over 65% in size; also: potency is read from the fitted curve at half-maximal effect; as to activity change, negative = inhibition: series mostly up to about 120 µM
Chain of Cytochrome P450 2C19 (Homo sapiens) (P33261 whole entry, looked up): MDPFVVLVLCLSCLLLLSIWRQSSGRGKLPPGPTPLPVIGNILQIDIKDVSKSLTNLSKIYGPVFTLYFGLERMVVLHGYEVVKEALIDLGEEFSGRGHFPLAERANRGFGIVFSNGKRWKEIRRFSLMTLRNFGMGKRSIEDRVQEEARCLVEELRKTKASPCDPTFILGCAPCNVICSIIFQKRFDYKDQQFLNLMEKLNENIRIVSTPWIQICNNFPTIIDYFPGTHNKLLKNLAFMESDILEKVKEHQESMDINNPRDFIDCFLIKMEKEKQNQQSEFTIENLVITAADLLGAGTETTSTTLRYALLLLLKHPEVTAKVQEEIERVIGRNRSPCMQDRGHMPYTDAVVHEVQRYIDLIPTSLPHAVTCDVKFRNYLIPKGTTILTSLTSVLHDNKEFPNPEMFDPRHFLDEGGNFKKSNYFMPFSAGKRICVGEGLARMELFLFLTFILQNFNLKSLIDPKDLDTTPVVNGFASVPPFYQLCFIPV
Procedure, shortened: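 CYP2C19 P450-Glo, 1536-well qHTS. Cpd + enzyme/proluciferin substrate 10 min RT; + NADPH regen, 37C 1 h; stop with luciferin detection reagent, 20 min RT, luminescence (RLU). Pos ctrl ketoconazole.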

[3] = target: Cytochrome P450 2C9 (Homo sapiens) (UniProt P11712); assay: Cytochrome P450 Family 2 Subfamily C Member 9 (CYP2C9) small molecule antagonists: luciferase reporter qHTS assay (AID 1671198); also: nearly all actives have a fitted effect of over 50% in size; also: potency is read from the fitted curve at half-maximal effect; as to activity change, negative = inhibition: series mostly up to about 120 µM
Chain of Cytochrome P450 2C9 (Homo sapiens) (P11712 whole entry, looked up): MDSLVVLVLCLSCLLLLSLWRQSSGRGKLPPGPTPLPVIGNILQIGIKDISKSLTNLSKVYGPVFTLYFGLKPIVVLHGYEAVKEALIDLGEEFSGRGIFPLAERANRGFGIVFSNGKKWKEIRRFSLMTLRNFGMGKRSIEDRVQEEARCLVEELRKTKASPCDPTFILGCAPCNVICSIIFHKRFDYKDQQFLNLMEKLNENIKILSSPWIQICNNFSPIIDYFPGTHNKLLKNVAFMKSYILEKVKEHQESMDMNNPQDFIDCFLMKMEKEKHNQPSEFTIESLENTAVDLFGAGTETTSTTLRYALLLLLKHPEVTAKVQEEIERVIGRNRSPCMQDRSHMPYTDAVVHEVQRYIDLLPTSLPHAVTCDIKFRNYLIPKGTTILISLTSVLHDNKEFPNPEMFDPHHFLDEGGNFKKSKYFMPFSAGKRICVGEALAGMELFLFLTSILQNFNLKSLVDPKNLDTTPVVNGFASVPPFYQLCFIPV
Procedure, shortened: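 P450-Glo proluciferin substrate with CYP2C9 enzyme; 10 min RT preincubation, then NADPH regeneration 1 h at 37C; luciferin detection reagent 20 min RT, luminescence in relative luminescence units.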

[4] = target: Cytochrome P450 1A2 (Homo sapiens) (UniProt P05177); assay: Cytochrome P450 Family 1 Subfamily A Member 2 (CYP1A2) small molecule antagonists: luciferase reporter qHTS assay (AID 1671199); also: nearly all actives have a fitted effect of over 50% in size; also: potency is read from the fitted curve at half-maximal effect; as to activity change, negative = inhibition: series mostly up to about 120 µM
Chain of Cytochrome P450 1A2 (Homo sapiens) (P05177 whole entry, looked up): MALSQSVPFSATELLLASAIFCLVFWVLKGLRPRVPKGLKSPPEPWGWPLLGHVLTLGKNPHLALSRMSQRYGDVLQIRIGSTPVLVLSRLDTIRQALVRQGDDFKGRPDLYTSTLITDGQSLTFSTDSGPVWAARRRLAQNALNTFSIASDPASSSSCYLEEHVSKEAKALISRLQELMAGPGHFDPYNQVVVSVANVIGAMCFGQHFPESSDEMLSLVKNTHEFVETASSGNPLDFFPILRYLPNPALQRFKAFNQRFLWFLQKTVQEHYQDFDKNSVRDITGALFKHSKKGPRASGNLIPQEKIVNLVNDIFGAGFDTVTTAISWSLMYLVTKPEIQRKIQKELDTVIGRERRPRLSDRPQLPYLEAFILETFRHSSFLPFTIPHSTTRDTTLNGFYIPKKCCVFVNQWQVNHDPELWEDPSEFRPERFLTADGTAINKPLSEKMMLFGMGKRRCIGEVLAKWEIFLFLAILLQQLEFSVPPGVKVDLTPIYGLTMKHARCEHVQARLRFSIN
Procedure, shortened: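 Inhibition of CYP1A2 conversion of proluciferin to luciferin, detected by luminescence. Reaction run 1 h at room temperature with NADPH regeneration after brief compound preincubation.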

[5] = target: Voltage-gated inwardly rectifying potassium channel KCNH2 (Homo sapiens) (UniProt Q12809); assay: Human Ether-a-go-go-Related Gene (hERG) channel small molecule antagonists: fluorescence cell-based qHTS assay (AID 1671200); also: series mostly up to about 77 µM; nearly all actives have a fitted effect of over 50% in size
Chain of Voltage-gated inwardly rectifying potassium channel KCNH2 (Homo sapiens) (Q12809 whole entry, looked up): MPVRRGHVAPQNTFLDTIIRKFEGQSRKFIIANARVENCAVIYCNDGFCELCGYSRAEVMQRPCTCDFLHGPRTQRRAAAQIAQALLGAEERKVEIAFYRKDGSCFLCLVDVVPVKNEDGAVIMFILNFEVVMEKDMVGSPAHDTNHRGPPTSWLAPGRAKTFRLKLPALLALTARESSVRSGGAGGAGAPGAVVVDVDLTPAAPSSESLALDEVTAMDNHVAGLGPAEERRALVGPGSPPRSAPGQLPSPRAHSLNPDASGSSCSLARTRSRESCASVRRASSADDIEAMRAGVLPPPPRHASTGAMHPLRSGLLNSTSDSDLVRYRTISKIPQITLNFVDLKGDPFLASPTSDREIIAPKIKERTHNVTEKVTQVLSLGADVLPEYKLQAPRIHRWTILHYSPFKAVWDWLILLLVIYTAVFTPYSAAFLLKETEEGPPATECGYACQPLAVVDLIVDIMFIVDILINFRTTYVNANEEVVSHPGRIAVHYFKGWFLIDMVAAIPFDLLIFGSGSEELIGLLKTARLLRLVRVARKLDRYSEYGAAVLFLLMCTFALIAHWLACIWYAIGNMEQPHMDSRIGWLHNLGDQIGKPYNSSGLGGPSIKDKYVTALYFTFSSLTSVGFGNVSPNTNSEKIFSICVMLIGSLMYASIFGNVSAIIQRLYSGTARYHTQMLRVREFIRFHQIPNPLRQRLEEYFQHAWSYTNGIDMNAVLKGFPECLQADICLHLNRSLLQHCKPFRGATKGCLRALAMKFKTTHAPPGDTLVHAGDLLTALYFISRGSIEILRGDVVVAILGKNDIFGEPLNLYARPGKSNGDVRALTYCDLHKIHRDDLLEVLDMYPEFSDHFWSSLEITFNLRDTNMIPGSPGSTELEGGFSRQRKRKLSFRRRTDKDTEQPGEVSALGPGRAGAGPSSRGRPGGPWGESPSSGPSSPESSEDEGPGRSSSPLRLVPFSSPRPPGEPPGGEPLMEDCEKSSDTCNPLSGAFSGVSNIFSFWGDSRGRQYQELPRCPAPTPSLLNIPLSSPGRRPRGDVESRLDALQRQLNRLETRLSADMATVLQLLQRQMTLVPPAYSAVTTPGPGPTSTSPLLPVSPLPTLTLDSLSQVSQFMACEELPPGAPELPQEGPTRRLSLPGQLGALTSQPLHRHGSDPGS
Procedure, shortened: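 Thallium flux as potassium surrogate: FluxOR II dye loaded 1 h at room temperature into hERG-expressing U2OS cells, then stimulus buffer added after 10 min. Kinetic 480 nm excitation/540 nm emission read, 2 min.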

[6] = target: Cytochrome P450 3A4 (Homo sapiens) (UniProt P08684); assay: Cytochrome P450 Family 3 Subfamily A Member 4 (CYP3A4) small molecule antagonists: luciferase reporter qHTS assay (AID 1671201); also: nearly all actives have a fitted effect of over 50% in size; also: potency is read from the fitted curve at half-maximal effect; as to activity change, negative = inhibition: series mostly up to about 120 µM
Chain of Cytochrome P450 3A4 (Homo sapiens) (P08684 whole entry, looked up): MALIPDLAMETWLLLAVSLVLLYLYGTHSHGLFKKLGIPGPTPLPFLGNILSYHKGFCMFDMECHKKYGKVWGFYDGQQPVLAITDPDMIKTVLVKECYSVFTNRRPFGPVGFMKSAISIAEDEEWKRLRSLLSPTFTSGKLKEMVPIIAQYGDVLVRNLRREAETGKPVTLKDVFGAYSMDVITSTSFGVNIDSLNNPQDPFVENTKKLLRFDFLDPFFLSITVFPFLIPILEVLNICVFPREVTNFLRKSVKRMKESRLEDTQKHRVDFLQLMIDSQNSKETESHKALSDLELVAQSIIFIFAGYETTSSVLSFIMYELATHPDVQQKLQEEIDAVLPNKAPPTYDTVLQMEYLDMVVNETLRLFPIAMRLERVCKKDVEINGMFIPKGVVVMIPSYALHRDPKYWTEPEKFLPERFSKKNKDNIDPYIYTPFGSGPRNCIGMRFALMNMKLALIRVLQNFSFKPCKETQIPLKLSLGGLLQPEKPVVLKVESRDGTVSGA
Procedure, shortened: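 Recombinant human CYP3A4 converts a proluciferin substrate to luciferin over 1 h at room temperature after NADPH regeneration solution is added (compound preincubated 10 min); detection reagent stops reaction, luminescence read 20 min later as relative units.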

[7] = target: Nuclear receptor subfamily 1 group I member 2 (Homo sapiens) (UniProt O75469); assay: CYP3A4 induction through human pregnane X receptor (PXR) by small molecules, qHTS assay (AID 1346984); also: nearly all actives have a fitted effect of over 40% in size
Procedure, shortened: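 Steps: seed DPX-2 cells, 5 hr at 37C; pin-transfer compounds; 24 hr at 37C; add Luciferin-IPA (3uM final), 3 hr at 37C; add One-Glo, 30 min RT; read luminescence.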

[8] = target: Nuclear receptor subfamily 1 group I member 2 (Homo sapiens) (UniProt O75469); assay: Human pregnane X receptor (PXR) activation by small molecules, qHTS assay (AID 1346985); also: nearly all actives have a fitted effect of over 40% in size
Procedure, shortened: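 DPX-2 cells (HepG2 co-transfected with a PXR response element and a CYP3A4-promoter luciferase construct) were seeded at 2,000 per well, rested 5 hr at 37C, then exposed to DMSO-dissolved compounds for 24 hr. Activation was read as luciferase luminescence.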
% is scaled to controls: 0 for no effect and ±100 for the full control effect.

Cc1cc(=O)oc2cc(O[C@@H]3SC[C@@H](O)[C@H](O)[C@H]3O)ccc12
inactive: Potency [1] | Potency [2] | Potency [3] | Potency [4] | Potency [5] | Potency [6]

O=C(c1ccccc1)c1cccc(O)c1
active: Potency [1] 64.3 µM | Potency [2] 22.8 µM | Potency [4] 36.2 µM
inactive: Potency [3] | Potency [5]

c1coc(Cn2cccc2)c1
inactive: Potency [1] | Potency [2] | Potency [3] | Potency [4] | Potency [5] | Potency [6]

C=C(C)C(=O)OCCCC
inactive: Potency [1] | Potency [2] | Potency [3] | Potency [4] | Potency [5] | Potency [6]

Cc1cc2c(cc1CC(=O)c1sccc1S(=O)(=O)Nc1onc(C)c1Cl)OCO2
inactive: Potency [5]
active: Potency [1] 2.45 µM | Potency [2] 8.71 µM | Potency [3] 8.71 µM | Potency [4] 3.23 µM

CC1(C)CC(N)CC(C)(C)N1
inactive: Potency [1] | Potency [2] | Potency [3] | Potency [4] | Potency [5] | Potency [6]

CC(O)CCCCn1c(=O)c2c(ncn2C)n(C)c1=O (stereo not drawn)
inactive: outcome [7] | outcome [8] | Potency [2] | Potency [3] | Potency [5] | Potency [6]

Cc1ccccc1OCC(=O)O
active: Potency [3] 79.6 µM
inactive: Potency [1] | Potency [2] | Potency [4] | Potency [5] | Potency [6]

N#Cc1cc(NC(=O)C(=O)O)c(Cl)c(NC(=O)C(=O)O)c1
inactive: Potency [1] | Potency [2] | Potency [3] | Potency [4] | Potency [5] | Potency [6]

COC(=O)C(c1ccccc1Cl)N1CCc2sccc2C1 (stereo not drawn)
inactive: Potency [5]
active: Potency [1] 17.4 µM | Potency [2] 0.871 µM | Potency [3] 17.4 µM | Potency [4] 15.5 µM

C/C=C(\C)C=O
active: Potency [4] 63.6 µM
inactive: Potency [1] | Potency [2] | Potency [3] | Potency [5] | Potency [6]

CC(=O)Nc1ccc(S(=O)(=O)Nc2cc(C)on2)cc1
inactive: Potency [1] | Potency [2] | Potency [3] | Potency [4] | Potency [5] | Potency [6]

COc1cc2nc(N3CCN(C(=O)C4CCCO4)CC3)nc(N)c2cc1OC (stereo not drawn)
inactive: outcome [8] | Potency [3] | Potency [4]

CC(C)C(C)C
inactive: Potency [1] | Potency [2] | Potency [3] | Potency [4] | Potency [5] | Potency [6]

CCCCCC(CC)OC(=O)CCCOc1ccc(Cl)cc1Cl (stereo not drawn)
active: Potency [2] 35.5 µM | Potency [3] 28.2 µM | Potency [4] 35.5 µM
inactive: Potency [1] | Potency [5] | Potency [6]

CCCCCCCCCCCBr
inactive: Potency [1] | Potency [2] | Potency [3] | Potency [4] | Potency [5] | Potency [6]

Cc1cc(C)c(C)c(C)c1
inactive: Potency [1] | Potency [2] | Potency [3] | Potency [4] | Potency [5] | Potency [6]

CCCCCCCOC(C)=O
inactive: Potency [1] | Potency [2] | Potency [3] | Potency [4] | Potency [5] | Potency [6]

CN(C)c1ccncc1
active: Potency [1] 31.7 µM
inactive: Potency [2] | Potency [3] | Potency [4] | Potency [5] | Potency [6]

CCCC(=O)CC
active: Potency [2] 41.2 µM | Potency [4] 20.6 µM
inactive: Potency [1] | Potency [3] | Potency [5] | Potency [6]

CCOC(=O)c1ccc(N(C)C)cc1
inactive: Potency [1] | Potency [5] | Potency [6]
active: Potency [2] 22.4 µM | Potency [3] 31.7 µM | Potency [4] 5.03 µM

CCCCCCCCCCCCCCBr
inactive: Potency [1] | Potency [2] | Potency [3] | Potency [4] | Potency [5] | Potency [6]

CCCc1ccc(O)c(OC)c1
active: Potency [4] 31.7 µM
inactive: Potency [1] | Potency [2] | Potency [3] | Potency [5] | Potency [6]

CCc1ccc(CC)cc1
inactive: Potency [1] | Potency [2] | Potency [3] | Potency [4] | Potency [5] | Potency [6]

Cc1ccc(O)c(C(=O)c2ccccc2)c1
active: Potency [1] 11.4 µM | Potency [2] 1.01 µM | Potency [3] 5.69 µM | Potency [4] 1.43 µM | Potency [6] 32 µM

C=CC(=O)CC
inactive: Potency [1] | Potency [2] | Potency [3] | Potency [4] | Potency [5] | Potency [6]

CCCCCCCCCCCCCCCCN(C)C
inactive: activity change, negative = inhibition [2] -5.94% [at 10.5 µM] | activity change, negative = inhibition [3] -0.0403% [at 10.5 µM] | activity change, negative = inhibition [4] -22.3% [at 10.5 µM] | activity change, negative = inhibition [5] -6.11% [at 6.97 µM] | activity change, negative = inhibition [6] -0.256% [at 10.5 µM]
active: Potency [1] 3.19 µM

OCCC(F)(F)C(F)(F)C(F)(F)C(F)(F)C(F)(F)C(F)(F)F
active: Potency [4] 31.7 µM
inactive: Potency [1] | Potency [2] | Potency [3] | Potency [5] | Potency [6]

CC(=O)O[C@@H]1CC2C3CCc4cc(OC(=O)c5ccccc5)ccc4C3CCC2(C)[C@H]1OC(C)=O (stereo partly drawn)
inactive: Potency [1] | Potency [2] | Potency [4] | Potency [6]
active: Potency [3] 11 µM

CCOC(=O)CC
inactive: Potency [1] | Potency [2] | Potency [3] | Potency [4] | Potency [5] | Potency [6]

CCCCCCCCC1CO1 (stereo not drawn)
inactive: Potency [1] | Potency [2] | Potency [3] | Potency [4] | Potency [5] | Potency [6]

C=C(C)C(=O)OCCOC1CC2CC1C1C=CCC21 (stereo not drawn)
inactive: Potency [1] | Potency [6]
active: Potency [2] 30.3 µM | Potency [3] 42.9 µM | Potency [4] 42.9 µM
